Screening results: PubChem, National Center for Advancing Translational Sciences (NCATS)
HCMV inh – qHTS Assay for inhibitors of the human cytomegalovirus (HCMV) | AID 1259415, 2018 | HFF cells, HCMV-luciferase reporter, 72 h; active compounds read low | activity change, negative = inhibition, % at 57.5 µM | 410,000 compounds, 4.5% hits; in the data active = activity change below about -60%; inconclusive = no clear call, values can overlap the other calls; inactive = above about -39%; also: % is scaled to controls: 0 for no effect and ±100 for the full control effect
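After 16 h attachment at 37C, HFF cells received test compound and HCMV-luciferase (1 PFU/cell); reporter luminescence read 72 h later, data normalized against buffer-only and known inhibitor Salinomycin.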
LASV entry inh – qHTS for Inhibitors of binding or entry into cells for Lassa Virus; Potency, µM (titrated, usually from 37.9 µM), without a hit: top-dose activity change, negative = inhibition, actives largely listed as inhibitors; 300,000 compounds, 1.2% hits; AID 540256, 2011; Lassa virus pseudotype entry inhibition, cell reporter; calls by dose curve; tested in HEK293 cells; also: potency is read from the fitted curve at half-maximal effect; % is scaled to controls: 0 for no effect and ±100 for the full control effect; nearly all actives have a fitted effect of over 50% in size
FMDV inh – High Throughput Screening for Foot and Mouth Disease Virus Antivirals; FMDV antiviral cell-based qHTS; Potency, µM (series often up to 57.9 µM), for the others: at the highest dose activity change, negative = inhibition, usual class: inhibitors; 410,000 compounds, 1.2% hits; AID 1159524, 2015; calls by dose curve; tested in HEK293T cells; also: read-out not given here; potency is read from the fitted curve at half-maximal effect; % is scaled to controls: 0 for no effect and ±100 for the full control effect; nearly all actives have a fitted effect of over 45% in size
MARV entry inh – qHTS for inhibitors of binding or entry into cells for Marburg Virus. Marburg virus pseudotyped entry inhibition, cell reporter. Potency, µM (highest dose often 37.8 µM), for inactives: at the highest dose activity change, negative = inhibition, hits mostly inhibitors. 300,000 compounds, 1.8% hits; calls by dose curve; tested in HEK293 cells; also: potency is read from the fitted curve at half-maximal effect; % is scaled to controls: 0 for no effect and ±100 for the full control effect
HCV inhibitor – qHTS Assay for Inhibitors of Hepatitis C Virus (HCV); 340,000 compounds, 3.4% hits; Potency, µM (top dose mostly 41.8 µM), without a hit: top-dose activity change, negative = inhibition, hits mostly inhibitors; AID 651820, 2012; Huh7.5.1 HCVcc-Cre infection, luciferase reporter, 44 h; active = well fitted inhibition curve with a large enough effect; inconclusive = small, poorly fitted or top-dose-only effect, or another doubt; inactive = no such curve, though single readings can be large or run the other way; also: potency is read from the fitted curve at half-maximal effect; % is scaled to controls: 0 for no effect and ±100 for the full control effect
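Whole-lifecycle infectious HCVcc-Cre system; cells 1,000/well, compound then virus (~0.5 moi) added 4 h after plating, 44 h culture. Luciferase read 15 sec following 15 min substrate incubation, room temp.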
SARS PLP yeast – qHTS of Yeast-based Assay for SARS-CoV PLP; S. cerevisiae expressing SARS-CoV PLpro, growth rescue; Potency, µM (highest dose often 32.9 µM), without a hit: at the highest dose activity, positive = growth rescue, hits mostly activators; 330,000 compounds, 0.19% hits; calls by dose curve; also: potency is read from the fitted curve at half-maximal effect; 0% is about no effect; nearly all actives have a fitted effect of over 55% in size
* marks the source's active call; other numbers are inactive results; ? = inconclusive; . = no result shown; [ ] = remark or other dose. Rows were chosen to be rich in hits. Some 8% of all compounds tested hit in one or more screens of this group.

SMILES | HCMV inh | LASV entry inh | FMDV inh | MARV entry inh | HCV inhibitor | SARS PLP yeast
CCCC(Oc1ccc(Br)cc1)c1nc2c3cc(OC)c(OC)cc3nc(=S)n2[nH]1 (centres undefined) | -86.3* | -18.4% | 11.5% | ? | ? | -0.5%
O=C(Nc1ccc(OC(F)(F)F)cc1)N1CCN(c2ccnc3cc(Cl)ccc23)CC1 | -84.7* | . | ? | . | 11.2µM* | -10.5%
COc1ccc(/C=C/C(=O)c2ccc(Cl)s2)cc1O | 14.7 | 1.6% | -5.9% | 14.3% | -5.0% | -28.8%
CCOc1ccccc1NC(=O)Nc1cc(C(=O)NCc2ccc(C)cc2)ccc1N1CCCC1 | -84.9* | -6.5%[46.1 µM] | -4.3% | . | . | .
O=C(Nc1cccc(-c2csc(Nc3ccc(Cl)cc3)n2)c1)c1cccc(C(F)(F)F)c1 | -32.7 | . | ? | . | 3.16µM* | -10.3%
COC(=O)c1cc(=O)n(Cc2ccc3c(c2)OCO3)c(=Nc2ccccc2)s1 | 7.9 | . | 35.5µM* | -0.4% | -3.9% | -6.2%
O=C(O)c1ccc(NC(=O)c2cn(-c3ccccc3)nc2-c2ccccc2)cc1 | 22.6 | 15.6%[46.1 µM] | 12.1% | -7.4%[46.1 µM] | 11.6% | -1.0%
CCc1ccc(NC(=S)N2CCN(S(=O)(=O)c3ccccc3)CC2)cc1 | ? | ? | 46.9% | 9.5%[46.1 µM] | -25.0% | -0.7%
NC(=O)C1CCN(C(=O)c2cccc(S(=O)(=O)N3CCc4ccccc4C3)c2)CC1 | 61.7 | 10.4% | 6.4% | ? | 8.2% | -2.2%
CCN1CCN(Cc2ccc(NC(=O)c3ccc(C)c(NC(=O)c4cncc(-c5cccs5)c4)c3)cc2C(F)(F)F)CC1 | . | . | -15.7% | . | ? | .
CN1CCN(c2ccc(-c3cc(O)c4ncccc4c3)cc2)CC1 | . | . | . | . | . | -9.1%
CCOC(=O)C1=CN(CCC=C(C)C)C(=O)N(C(C)=O)C1c1ccccc1 (centres undefined) | . | . | . | 57.1%[14.2 µM] | . | .
NC(=O)C1(N2CCCCC2)CCN(C(=S)Nc2cc(F)cc(F)c2)CC1 | -64.2* | -21.2%[46.1 µM] | -8.4% | 1.1%[46.1 µM] | -0.5% | 0.8%
CC(=O)NS(=O)(=O)c1ccc(NC(=O)c2cccc(S(=O)(=O)N3CCc4ccccc43)c2)cc1 | -23.2 | -5.5% | -2.8% | -1.4% | -7.3% | 0.2%
Cc1ccc(NC(=O)c2cccc(N3C(=O)C4C5C=CC(C5)C4C3=O)c2)cc1C (centres undefined) | ? | . | 0.0% | . | -25.2% | 1.7%
COc1ccc(NC(=O)c2cccc(N3C(=O)C4C5C=CC(C5)C4C3=O)c2)cc1Cl (centres undefined) | 13.4 | -26.6% | ? | 12.2%[46.1 µM] | 10µM* | 1.8%
COCC(=O)Nc1cc(C(=O)N2CCc3ccccc3C2)c2c(c1)nc(-c1ccncc1)n2C | . | . | -12.6% | . | . | .
COc1ccc(NC(=O)c2cc3ccccc3cc2O)cc1 | 47.7 | -37.7% | -1.1% | 1.12µM* | ? | 0.7%
Cc1cccc(C)c1Nc1c(-c2ccccn2)nc2ccccn12 | -97.1* | . | -28.6% | . | 10µM* | -25.0%
Cc1ccc2c(c1)[C@H]1[C@H](CO2)[C@H](c2ccccc2)[C@]2(C)C(=O)Nc3cc(F)c(F)cc3C(=O)N12 | -69.9* | . | ? | . | ? | -13.9%
C/C(=N\Nc1ccc(F)cc1F)c1ccc(F)cc1 | . | . | . | 0.4% | . | 1.6%
O=C(CSc1nc(-c2cccs2)cc(C(F)(F)F)n1)NCc1ccccc1 | -17.2 | 1.9% | -12.9% | -27.8% | 3.98µM* | -8.4%
Cc1c(C(=O)Nc2ccc(C(=O)O)cc2)nnn1-c1ccccc1 | -74.4* | ? | 10µM* | . | . | .
Cc1ccc(S(=O)(=O)N2CCCCC2)cc1C(=O)NCCc1ccccc1 | -6.3 | ? | -17.2% | ? | 17.6% | 1.3%
COc1ccc(OC)c(NC(=O)c2oc(=O)c3ccccc3c2-c2ccccc2)c1 | 14.9 | -26.0%[46.1 µM] | 0.0% | . | . | .
SMILES | HCMV inh | LASV entry inh | FMDV inh | MARV entry inh | HCV inhibitor | SARS PLP yeast
C/C(=N\Nc1nc(-c2ccccc2)cs1)c1cccs1 | 38.1 | ? | 0.0% | ? | 2.82µM* | 7.6%
Cn1nc(C(=O)Nc2ccc3c(c2)OCCO3)c2ccccc2c1=O | 120.2 | . | 8.3% | . | ? | 0.9%
CCc1ccc(/C=C2/C(=O)N(c3ccccc3)C(=S)N2CC(=O)OC)s1 | -0.7 | ? | -11.1% | ? | ? | -12.0%
CSCc1nc2sc(C(=O)Nc3nc(C)cs3)c(C)c2c(=O)[nH]1 | 43.9 | 27.4%[46.1 µM] | 41.0% | ? | 11.2µM* | 0.7%
Cc1cccc(C)c1-n1ncc(C(=O)N2CCN(c3ncccn3)CC2)c1C1CCN(C(=O)OC(C)(C)C)CC1 | 12.5 | -14.5%[46.1 µM] | 0.0% | . | . | .
O=C(Nc1nc2ccccc2[nH]1)NC1CCCCC1 | 56.7 | 11.2µM* | -25.8% | ? | -0.5% | ?
COc1ccc(S(=O)(=O)Nc2ccccc2C(=O)Nc2nc(-c3ccc(F)cc3)cs2)cc1OC | -76.4* | 11.2µM* | -16.2% | ? | ? | -8.6%
Cc1ccc(NS(=O)(=O)c2ccc(C)c(NC(=O)c3ccc(S(=O)(=O)N4CCCCCC4)cc3)c2)c(C)c1 | -63.7* | . | -18.3% | . | . | .
CCN(CC)S(=O)(=O)c1ccc(S(=O)(=O)N(Cc2ccccn2)Cc2ccco2)cc1 | -22.7 | ? | . | -12.4% | 10µM* | 3.4%
COc1ccc(C(=O)C=Cc2ccc3c(c2)OCO3)cc1OC | 6.4 | . | 7.5% | . | . | .
O=C(C1=C(O)C(=O)N(CCN2CCOCC2)[C@H]1c1cccnc1)c1cc2ccccc2o1 | . | . | . | 0.8% | . | .
COC(=O)C1=C(C(=O)OC)[C@@H]2N(C)c3ccccc3[C@@]23C[C@@H](CO)N(C(=O)c2ccc(Br)cc2)C3=N1 | . | . | . | -33.9%[14.2 µM] | . | .
COc1cc(NC(=O)c2cc([N+](=O)[O-])ccc2NC(=O)CNC2CCCCC2C)cc(OC)c1 (centres undefined) | -3.1 | ? | -24.4% | ? | 6.31µM* | 1.4%
Cc1cc(C(=O)N/N=C/c2ccc([N+](=O)[O-])s2)n[nH]1 | -90.9* | ? | -12.0% | ? | 10µM* | -3.5%
O=S(=O)(c1ccc2c(c1)OCCO2)N1CCC(c2nc3ccc(Cl)cc3[nH]2)CC1 | -95.7* | -42.9%[14.3 µM] | 14.1µM* | ? | ? | 6.2%
CC(C)[C@H](NC(=O)OCc1ccccc1)C(=O)N[C@H](C=O)Cc1ccccc1 | . | 7.2% | 8.4% | 0.651µM* | . | .
Cc1cc(=O)[nH]c(NN=Cc2c(Cl)cccc2Cl)n1 | ? | 17.2% | -23.1% | 21.2% | 13.7% | .
O=C(Nc1ccccc1)OCc1cnc(Cl)s1 | -15.7 | -19.0%[46.1 µM] | -8.6% | -16.6%[46.1 µM] | -1.3% | -0.8%
Cc1ccc(C(=O)C2CCN(CC(=O)Nc3ccccc3C)CC2)cc1 | -63.0* | . | -25.4% | ? | ? | -1.6%
Cc1ccc(-n2ncc3c(N4CCC(Cc5ccccc5)CC4)ncnc32)cc1 | ? | 25.2%[46.1 µM] | -27.8% | . | . | .
CCN1CCN(c2cc(C(C)C)nc3c(-c4ccccc4)c(C)nn23)CC1 | -92.7* | ? | -20.3% | ? | -89.2% | -0.9%
